Data taken from PubChem BioAssay.

Legend:
[1] = inhibitors of PAF-induced NFkB signaling in CF airway cells, dose response, cell-based, uHTS hits, panel, cytotoxicity readout (AID 624344); conditions: CF bronchial epithelial cells, PAF-induced NFkB reporter inhibition, with PAF, run 1; at 79 µM (top of the series) unless noted
[2] = as above; conditions: CF bronchial epithelial cells, PAF-induced NFkB reporter inhibition, with PAF, run 2; at 79 µM (top of the series) unless noted
[3] = biological target: Tumor necrosis factor receptor superfamily member 10B (Homo sapiens) (UniProt O14763); assay: caspase-8 TRAIL sensitization, hit retest, confirmation, cell-based, NB7+caspase-8, with/without TRAIL, luminescence panel (AID 651596); conditions: NB7 neuroblastoma + caspase-8, TRAIL sensitization, luminescence viability, with TRAIL, mean of runs, at 10 µM, stronger effect = higher value
Tumor necrosis factor receptor superfamily member 10B (Homo sapiens), sequence (O14763 whole entry, looked up): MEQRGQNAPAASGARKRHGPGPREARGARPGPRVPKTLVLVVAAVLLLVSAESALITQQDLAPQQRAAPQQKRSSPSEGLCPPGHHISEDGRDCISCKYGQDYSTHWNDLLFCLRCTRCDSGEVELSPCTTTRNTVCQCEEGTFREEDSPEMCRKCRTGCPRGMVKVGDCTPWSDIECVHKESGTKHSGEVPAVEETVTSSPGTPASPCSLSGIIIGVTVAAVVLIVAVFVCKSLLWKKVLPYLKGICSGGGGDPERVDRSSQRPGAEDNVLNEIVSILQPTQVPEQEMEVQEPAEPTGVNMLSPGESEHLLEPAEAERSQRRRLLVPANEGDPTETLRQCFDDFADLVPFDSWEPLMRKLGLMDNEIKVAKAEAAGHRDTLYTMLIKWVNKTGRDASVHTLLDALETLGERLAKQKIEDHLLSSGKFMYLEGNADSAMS

[4] = as above; conditions: NB7 neuroblastoma + caspase-8, without TRAIL, luminescence viability, without TRAIL, mean of runs, at 10 µM
Cytotoxicity = assay: inhibitors of PAF-induced NFkB signaling in CF airway cells, dose response, cell-based, uHTS hits, panel, cytotoxicity readout (AID 624344); conditions: CF bronchial epithelial cells; run 1, at 19.8 µM (top of the series)

Cc1ccc(NC(=O)c2cc(C(=O)c3cc(Cl)ccc3O)cn(-c3ccc(C)cc3)c2=O)cc1
inhibition [1]: 65.5% | inhibition [2]: 96.9%

CC(=O)c1ccc(-c2cnc3c(NC=O)cc(-c4ccc(C(=O)NC5CC5)cc4)cn23)cc1
inhibition [1]: 99.5% | inhibition [2]: 104%

COc1ccc(-c2[nH]ncc2-c2ccc3c(c2)OCCO3)c(O)c1
inhibition [1]: 107% | inhibition [2]: 114%

NC(=S)N1OC[C@@H]2COc3ccc4ccccc4c3[C@@H]21
inhibition [1]: 114% | inhibition [2]: 105%

COc1ccccc1/C=C/C(=O)c1c2c(c(C)[nH]c1=O)CCCC2
inhibition [1]: 110% | inhibition [2]: 96%

Cn1c(SC2=CS(=O)(=O)c3ccccc32)nc2ccccc21
inhibition [1]: 101% | inhibition [2]: 102%

CN1CCC(OC(=O)c2cc3cc(Cl)cc(Cl)c3oc2=O)CC1
inhibition [1]: 108% | inhibition [2]: 97.8%

COc1ccc(Nc2nccc(-c3cccc(N)c3)n2)cc1
inhibition [1]: 103% | inhibition [2]: 117%

Cc1nn(-c2ccccc2)c(Cl)c1C(=O)N1CCN(c2ncnc3c2cnn3-c2ccccc2)CC1
inhibition [1]: 114% | inhibition [2]: 98.4% | activity [3]: 82% | activity [4]: 59.6%

N#CC(C#N)=C1SC(=Nc2ccccc2)C(=Nc2ccccc2)N1c1ccccc1
inhibition [1]: 98.5% | inhibition [2]: 99.1% | activity [3]: 92.6% | activity [4]: 83.6%

COc1ccc(-c2csc(/C(C#N)=C\c3ccc(O)c([N+](=O)[O-])c3)n2)cc1OC
inhibition [1]: 97.7% | inhibition [2]: 102%

Cn1ncc2c(O/N=C(\N)c3ccc(C(C)(C)C)cc3)ncnc21
inhibition [1]: 101% | inhibition [2]: 112% | activity [3]: 98.5% | activity [4]: 98.8%

CCOc1ccccc1NC(=S)Nc1ccc2cn[nH]c2c1
inhibition [1]: 104% | inhibition [2]: 114%

COc1cccc(-c2ccc3ncnc(NCc4cc(C)cs4)c3c2)c1
inhibition [1]: 106% | inhibition [2]: 116%

COc1ccc(CN(C(=O)CSc2nnc(-c3c[nH]c4ccccc34)o2)c2ccc(F)cc2)cc1OC
inhibition [1]: 101% | inhibition [2]: 103%

CC1CCc2sc3ncnc(N4CCOCC4)c3c2C1 (centres undefined)
inhibition [1]: 112% | inhibition [2]: 101%

Cc1ccc(S(=O)(=O)n2cc(-c3ccccc3)c3ccccc32)cc1
inhibition [1]: 114% | inhibition [2]: 108%

COc1ccc2cc3c(N)nn(C(=O)c4ccccc4[N+](=O)[O-])c3nc2c1
inhibition [1]: 101% | inhibition [2]: 111%

COc1ccc(-n2nc(C(=O)NCC(=O)Nc3cc(OC)c(OC)c(OC)c3)c3ccccc3c2=O)cc1Cl
inhibition [1]: 96.2% | inhibition [2]: 95.1%

CCC(=O)c1ccc(O)c(CC=C(C)C)c1
inhibition [1]: 114% | inhibition [2]: 97.8%

COc1ccc(NC(=O)Cn2ncn3nc(-c4ccc(OC)cc4)cc3c2=O)cc1
inhibition [1]: 102% | inhibition [2]: 107%

Cc1cc(C)c(O)c(CN(C)Cc2cc(Cl)cc(Cl)c2O)c1
inhibition [1]: 109% | inhibition [2]: 101% | inhibition (Cytotoxicity): 12%

C=C(C)[C@@H]1CCC2(C(=O)O)CC[C@]3(C)[C@H](CC[C@@H]4[C@@]5(C)CCC(=O)C(C)(C)[C@@H]5CC[C@]43C)[C@@H]12 (some centres undefined)
inhibition [1]: 86.7% | inhibition [2]: 102%

O=C(Nc1cccc(S(=O)(=O)N2CCCCC2)c1)Nc1ccc(Cl)cc1Cl
inhibition [1]: 103% | inhibition [2]: 117%

Oc1ccc(Nc2ncnc3scc(-c4ccccc4)c23)cc1
inhibition [1]: 56% | inhibition [2]: 41%

Cc1c([N+](=O)[O-])c2ccc(O)cc2n1-c1ccccc1
inhibition [1]: 109% | inhibition [2]: 94.8%

CCCC1/C(=N/O)CC(c2ccccc2)NC1c1ccccc1 (centres undefined)
inhibition [1]: 106% | inhibition [2]: 98.7%

CCS(=O)(=O)c1ncc(Cl)c(C(=O)Nc2ccccc2OC)n1
inhibition [1]: 95.8% | inhibition [2]: 86% | activity [3]: 98.4% | activity [4]: 99%

Cc1cccc(N=c2oc3cc(O)ccc3cc2C(N)=O)c1
inhibition [1]: 87.7% | inhibition [2]: 80%

O=C(Oc1cc2oc(=O)cc(-c3ccccc3)c2cc1Cl)C1CCCCC1
inhibition [1]: 113% | inhibition [2]: 105%

O=C(Nc1ccc2ccccc2c1)c1ccccc1O
inhibition [1]: 102% | inhibition [2]: 90.4% | activity [3]: 64.2% | activity [4]: 52.8%

CC(C)C[C@@H](CN1CCCC1CN1C(=S)NC[C@@H]1Cc1ccc(O)cc1)N1C[C@H](Cc2ccc(O)cc2)N(CC2CCCCCC2)C1=S (some centres undefined)
inhibition [1]: 116% | inhibition [2]: 101% | activity [3]: 18.3% | activity [4]: 52%

CCCCCCc1cc2cc(S(=O)(=O)c3ccc(F)cc3)c(=O)oc2cc1O
inhibition [1]: 103% | inhibition [2]: 87.3%

CN(C)c1ccc(Nc2ncnc3ccc(Br)cc23)cc1
inhibition [1]: 104% | inhibition [2]: 118%

CCNC(=O)C1(C)CCCN(Cc2ccc(-c3ccccc3)o2)C1 (centres undefined)
inhibition [1]: 94% | inhibition [2]: 74.8%

CCC1(O)CC2CN(CCc3c([nH]c4ccccc34)C(C(=O)OC)(c3cc4c(cc3OC)N(C=O)C3C(O)(C(=O)OC)C(OC(C)=O)C5(CC)C=CCN6CCC43C65)C2)C1 (centres undefined)
inhibition [1]: 107% | inhibition [2]: 78.2%

COc1ccc2[nH]c3c(c2c1)CCN1C(=O)C(CC(=O)NCCC2=CCCCC2)C[C@H](C(=O)N2CCCCC2)[C@@]31CCc1ccccc1 (some centres undefined)
inhibition [1]: 104% | inhibition [2]: 40.2% [at 39.5 µM]

CC1(Cc2cccc(F)c2)C(=O)Nc2ccc(-c3cccnc3)cc21 (centres undefined)
inhibition [1]: 112% | inhibition [2]: 98.2%
